The source of these data is PubChem BioAssay AID504652 (National Center for Advancing Translational Sciences (NCATS), 2011).

Values joined by “and” are separate entries in the source; they are usually repeats but may differ in a detail not shown here. Equal entries are not always repeated. The campaign covered roughly 360,000 compounds. About 11,000 (3.1%) were called active. The sample holds actives, similar compounds and a random draw of the others, so the mix is not that of the screen. Unmarked numbers belong to inactive results. Cut-off read from the data, not from the text of the source: active = activity change below about -30%; inactive = the rest.
% is set by controls: 0 for no effect and ±100 for the full control effect.

D(1A) dopamine receptor (Homo sapiens), sequence (P21728 whole entry, looked up): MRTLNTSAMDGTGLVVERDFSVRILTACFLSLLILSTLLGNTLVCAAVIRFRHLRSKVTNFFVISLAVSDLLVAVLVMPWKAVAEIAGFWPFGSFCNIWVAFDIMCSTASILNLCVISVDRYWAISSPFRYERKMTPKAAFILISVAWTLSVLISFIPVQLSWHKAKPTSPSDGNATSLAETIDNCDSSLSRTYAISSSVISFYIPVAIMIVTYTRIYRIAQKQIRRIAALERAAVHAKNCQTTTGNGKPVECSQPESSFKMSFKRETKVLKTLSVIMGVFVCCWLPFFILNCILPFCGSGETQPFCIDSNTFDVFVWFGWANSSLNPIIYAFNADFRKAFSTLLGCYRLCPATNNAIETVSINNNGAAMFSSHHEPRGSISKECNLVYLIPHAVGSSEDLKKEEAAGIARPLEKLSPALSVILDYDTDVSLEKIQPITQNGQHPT

The target of the test is D(1A) dopamine receptor (Homo sapiens) (UniProt P21728). Put plainly: Antagonist of Human D 1 Dopamine Receptor: qHTS. As to conditions: HEK293 TREx D1 cells, calcium flux, dopamine EC80; at 10 µM; active compounds read low. The essentials:
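Allosteric or orthosteric antagonism assessed as attenuation of the calcium response to EC80 dopamine, added 180 s after compound, in induced HEK293 Trex D1 cells loaded with no-wash calcium dye.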
For orientation: qHTS replaces the single test concentration by a dilution series.
Take `CC(=O)Nc1cccc(NC(=O)CSc2cn(CC(=O)N3CCCC3)c3ccccc23)c1`: the activity change, negative = inhibition was 12.2%.
The same measure for `CCn1cc(C(=O)N/N=C(/C)c2ccc(F)cc2)c(=O)c2cc(F)c(N3CCCC3)cc21`: 1.71%; for `CCOc1cccc(SCc2noc(C(=O)NC(C)C)c2C(=O)O)c1`: 3.21%; for `CCc1ccc(C2C(C(=O)Nc3ccccc3)=C(C)Nc3c(C(=O)Nc4ccc(C)cc4)cnn32)cc1` (stereo not given): -24.1%.
Take `COc1ccc(NC(=O)c2ccc3nc(CCc4ccccc4)oc3c2)c(OC)c1`: the activity change, negative = inhibition is 0.958%.
With `COCCCNC(=S)N1CCCC(c2nc3cc(C)c(C)cc3[nH]2)C1` (stereo not given), the activity change, negative = inhibition was -12%.
As to `O=C(Cc1ccc(F)cc1)N1CCN=C1SCc1cccc([N+](=O)[O-])c1`, the activity change, negative = inhibition was -1.86%.
Turning to `Cn1nnnc1SCCCNCc1cccc(OCc2ccc(Cl)cc2)c1`, the activity change, negative = inhibition was -15.2%.
As for `CCOc1cc(C(=S)N2CCOCC2)ccc1OS(=O)(=O)c1ccc(Br)cc1`, the activity change, negative = inhibition was -30.6% (active).
Consider `CCOC(=O)C1CCN(c2csc3ccc(C)cc3c2=O)CC1`, for which the activity change, negative = inhibition is 6.24%.
`COc1ccc(N2C(=O)CSC23C(=O)N(Cc2cccc(F)c2)c2ccccc23)cc1Cl` (stereo not given): the activity change, negative = inhibition is -0.577%.
Regarding `CCC1CCCCN1C(=O)Cn1c(=O)n(CCCCCC(=O)NCc2ccccc2)c(=O)c2sccc21` (stereo not given), the activity change, negative = inhibition is -26.9%.
The same measure for `CCCN1CCN(CCCNC(=O)Cn2nc(CC)n3c(cc4occc43)c2=O)CC1`: -17.4%; for `O=C(c1ccc(Cl)c([N+](=O)[O-])c1)N1CCN(c2ccccc2)CC1`: -35.8% (active).
Turning to `Cc1ccc2[nH]c(=O)c(CN(CC3COCCO3)C(=O)Nc3ccccc3C)cc2c1` (stereo not given), the activity change, negative = inhibition was -8.28%.
Turning to `Cc1ccc(NC2=C(c3ccc(C(F)(F)F)cc3)C(=O)c3ccccc32)cc1F`, the activity change, negative = inhibition was -32.9% (active).
`COc1ccc(CSc2nnnn2-c2ccc(O)cc2)cc1F`: the activity change, negative = inhibition is -36.7% (active).
With `COc1ccc(NC(=O)CSc2nnc(C3CC3)n2C)cc1S(=O)(=O)N1CCCCC1`, the activity change, negative = inhibition is 5.62%.
Regarding `CCOc1ccc(NC(=O)c2c(NC(=O)Cc3ccccc3)sc3c2CCCCC3)cc1`, the activity change, negative = inhibition is 0.456%.
In the case of `CCCCN(C)c1nnc(NC(=O)Nc2ccc(Br)c(C)c2)s1` it was 13.7%; in that of `CC1(C(=O)NNC(=S)NCC2CCCO2)CC1(Cl)Cl` (stereo not given), -33.9% (active).
The same measure for `COc1cc(C)c(S(=O)(=O)N2CCOCC2)c(C)c1C`: -2.39%; for `O=C(Nc1nnc(S(=O)(=O)N2CCCc3ccccc32)s1)c1cccc(F)c1`: -7.22%.
The same measure for `Cc1cc(OC(C)C(=O)Nc2sc3c(c2C(N)=O)CCCC3)ccc1Cl` (stereo not given): 3.29%; for `O=C(O)c1cc(S(=O)(=O)N(Cc2ccccc2)c2ccccc2)ccc1Cl`: 11.6%.
As to `CCOC(=O)c1c(N)n(-c2cccc(C)c2C)c2nc3ccccc3nc12`, the activity change, negative = inhibition is -1.89%.
With `Cc1ccc2c(=O)cc(C(=O)Nc3sc4c(c3C(=O)NCc3cccnc3)CCCC4)oc2c1`, the activity change, negative = inhibition is -10.7%.
In the case of `COc1ccc(N(C)C(=O)C2CCN(S(=O)(=O)c3cc(Br)cc4c3N(C(C)=O)CC4)CC2)cc1` it was 6.85%.
As to `CN1CCN(S(=O)(=O)c2cccc(C(=O)N3CCc4ccccc43)c2)CC1`, the activity change, negative = inhibition is -0.291%.
Take `CCOC(=O)C1CCN(c2ncnc3c2c(-c2ccccc2)cn3-c2cccc(C)c2)CC1`: the activity change, negative = inhibition is 7.99%.
The same measure for `Cc1oc2cc([N+](=O)[O-])c(O)c([N+](=O)[O-])c2c1C(=O)c1ccc(Br)cc1`: -36.4% (active).
`CCOC(=O)c1cccc(NC(=O)Cn2cnc3nc4c(cc3c2=O)CCCC4)c1`: the activity change, negative = inhibition was 17.9%.
In the case of `Cc1ccc(NS(=O)(=O)c2ccc(C(C)(C)C)cc2)cn1`, the activity change, negative = inhibition is -7.23%.
`CCOC(=O)c1c(C)[nH]c(CCC(=O)NCCCN2CCN(c3cc(C)ccc3C)CC2)c1C`: the activity change, negative = inhibition is -11.7%.
The same measure for `CC(=O)N(OCc1ccc(OC(C)C)c(Cl)c1)C(C)=O`: -4.21%; for `Cc1cccc(-c2ncc(CN3CCC(CO)(CCCc4ccccc4)CC3)cn2)c1`: 16.2%; for `COc1cc(CCC(=O)Nc2ccncc2Cl)cc(OC)c1OC`: 1.11%.
`O=C(Oc1ccc(C(=S)N2CCOCC2)cc1)c1ccc(F)cc1`: the activity change, negative = inhibition is -12.9%.
For the compound `CCN(CCn1cccn1)Cc1nc(-c2ccc(C(=O)OC)cc2)no1`, the activity change, negative = inhibition was -44.5% (active).
As to `CCCCOc1ccc(Cn2c(=O)oc3ccc(C)cc32)cc1OC`, the activity change, negative = inhibition is -3.29%.
In the case of `O=C(Cc1ccc(S(=O)(=O)N2CCOCC2)s1)NCCC(c1ccccc1)c1ccccc1` it was 2.72%.
In the case of `O=C(NC(=O)c1cc(OCC(F)(F)F)ccc1OCC(F)(F)F)Nc1ccccc1`, the activity change, negative = inhibition was -35% (active).
In the case of `Cc1cccc(-n2ccnc2SCC(=O)Nc2cc(C(F)(F)F)ccc2Cl)c1`, the activity change, negative = inhibition was -5.92%.
For `COc1ccc(CCNC(=O)c2ccc3c(c2)sc2nc(-c4ccc(C)cc4)cn23)cc1OC`, the activity change, negative = inhibition was -5.29%.
On to `Cn1c(CNC(=O)c2ccccc2F)nnc1SCc1ccc(F)cc1`, for which the activity change, negative = inhibition is 26.9%.
As for `O=C(Nc1ncccc1O)c1ccc(C(=O)c2ccccc2)cc1`, the activity change, negative = inhibition was -8.68%.
Turning to `CC(C)c1ccc(N2CCN(C(=O)c3ccccc3NC(=O)/C=C(\C(=O)O)c3ccccc3)CC2)cc1`, the activity change, negative = inhibition is -3.41%.
As for `O=C(c1ccco1)N1CCN(C(=O)C2CC(c3ccc(Cl)c(Cl)c3)=NO2)CC1` (stereo not given), the activity change, negative = inhibition is -36.7% (active).
The same measure for `COc1ccc(N2CCN(C3=NS(=O)(=O)C(c4cccc(Br)c4)=C3C)CC2)cc1`: -8.66%; for `CCOC(=O)c1ccc(N2C(=O)c3n[nH]c(-c4ccco4)c3C2c2ccc(O)cc2)cc1` (stereo not given): 13%; for `O=C(CNC(=O)c1ccc2ccccc2c1)Nc1ncccc1O`: -39.8% (active).
Regarding `Cc1ccccc1C(=O)Nc1nnc(S(=O)(=O)N(C)c2ccc(Cl)cc2)s1`, the activity change, negative = inhibition was -3.48%.
In the case of `O=C(NCc1ccncc1)c1ccc(NS(=O)(=O)c2cccc([N+](=O)[O-])c2)cc1` it was -49% (active); in that of `CCc1cc2c(cc3c(=O)n(CC(=O)NCCc4ccc(OC)c(OC)c4)ncn32)s1`, -0.482%.
On to `O=S(=O)(Nc1ccccc1)c1ccc(NS(=O)(=O)c2cccs2)cc1`, for which the activity change, negative = inhibition is -3.97%.
As to `O=C(CSc1nc2[nH]ncc2c(=O)[nH]1)Nc1ccc(F)cc1`, the activity change, negative = inhibition was -21.9%.
In the case of `CCCCSc1ncnc2c1sc1nc(N3CCOCC3)c3c(c12)CCCC3`, the activity change, negative = inhibition is 3.48%.
Take `COc1ccc(Br)cc1CNC(=O)c1cc(=O)[nH]c2ccc(S(=O)(=O)N3CCCC3)cc12`: the activity change, negative = inhibition is 2.78%.
On to `O=C(NCc1ccc2c(c1)CCN2C(=O)c1ccccc1)Nc1cc(F)ccc1F`, for which the activity change, negative = inhibition was 1.84%.
In the case of `CCc1nnc(SCc2nc(-c3cccc(C)c3)oc2C)c2cc3sc(C)cc3n12`, the activity change, negative = inhibition is 8.82%.
For `Cc1ccc(N(CC(=O)NCC(C)c2ccccc2)S(=O)(=O)N(C)C)cc1` (stereo not given), the activity change, negative = inhibition is -3.48%.
On to `Cc1cc(-c2ccc(S(=O)(=O)N3CCN(c4cccc(C(F)(F)F)c4)CC3)s2)on1`, for which the activity change, negative = inhibition was -24.5%.
The same measure for `O=C(Nc1ccc(F)cc1)C1CCN(C(=O)c2ccc([N+](=O)[O-])cc2)CC1`: -37.8% (active); for `CC(=O)Nc1cc(C(=O)NCc2ccc(F)cc2)ccc1Sc1ccc(F)cc1`: 3.13%.
Take `Cc1ccc(S(=O)(=O)c2c(N)n(C)c3nc4ccccc4nc23)cc1`: the activity change, negative = inhibition is -3.59%.
Take `Cc1ccc(-c2cc(C(=O)NCc3cn(C)nc3C)c3cc(Br)ccc3n2)cc1`: the activity change, negative = inhibition was -1.17%.
`CC(=O)c1sc(N/N=C\c2ccc(C)cc2)nc1C`: the activity change, negative = inhibition is -54.7% (active).
Turning to `Cn1cccc1/C=C1\SC(=S)N(NC(=O)c2ccc(Cl)cc2)C1=O`, the activity change, negative = inhibition is -34% (active).
Turning to `O=C(c1ccc(Br)cc1)N(Cc1cccs1)c1ccc(F)cc1`, the activity change, negative = inhibition is -5.47%.
Regarding `COc1ccc(NC(=O)c2cnc(Nc3ccc(C)c(Cl)c3)c3ccccc23)cc1OC`, the activity change, negative = inhibition was 0.261%.
As for `Cc1c(C(=O)CN2CCOCC2)[nH]c2ccccc12`, the activity change, negative = inhibition is -9.55%.
Consider `O=c1[nH]cnc2c1c(-c1ccccc1)cn2-c1ccc(F)cc1`, for which the activity change, negative = inhibition was -39.4% (active).
As for `Cc1ccc(NC(=O)c2ccc(CN3CC(=O)N4CCCCC4C3=O)cc2)c(Cl)c1` (stereo not given), the activity change, negative = inhibition was 1.45%.
On to `CC1CCCCN1CC(=O)N1CCCc2c1c(=O)oc1ccc(OCc3ccccc3)cc21` (stereo not given), for which the activity change, negative = inhibition is 4.23%.
The same measure for `C=C(C)CNc1cc(S(=O)(=O)N2CCOCC2)ccc1Oc1ccccc1`: -20.5%.
Regarding `CCOC(=O)NNc1cc(C(F)(F)F)ccn1`, the activity change, negative = inhibition is -4.5%.
As for `CCSc1ccccc1C(=O)Nc1ccc2c(c1)OCO2`, the activity change, negative = inhibition is 10%.
With `O=[N+]([O-])c1cc(S(=O)(=O)CCCN2CCOCC2)ccc1F`, the activity change, negative = inhibition was -12.6%.
Turning to `O=C(CSc1oc(-c2ccco2)nc1S(=O)(=O)c1ccccc1)c1ccc(Cl)cc1`, the activity change, negative = inhibition was -17.4%.
`Cc1c(NC(=S)NCc2ccc(F)cc2)cccc1[N+](=O)[O-]`: the activity change, negative = inhibition is -31.5% (active).
Consider `CCC(=O)OCc1c(C(F)(F)F)nn(C)c1Oc1cccc(C(F)(F)F)c1`, for which the activity change, negative = inhibition is -39.6% (active).
Take `CCc1ccccc1NC(=O)c1ccc2c(c1)CCN2S(C)(=O)=O`: the activity change, negative = inhibition was 6.15% and -13%.
In the case of `CCOc1cccc2c1N[C@@H](c1ccc(C(=O)O)cc1)[C@H]1CC=C[C@@H]21`, the activity change, negative = inhibition is -19.7%.
In the case of `CONC(=O)c1cc(OCC(F)(F)F)ccc1OCC(F)(F)F` it was 8%; in that of `NS(=O)(=O)c1ccc2nc(NC(=O)COc3ccccc3)sc2c1`, -38.3% (active).
In the case of `CCOc1ccc(-n2c(C)nc3c(cnn3-c3ccc(C)cc3)c2=O)cc1` it was 10.9%; in that of `CCOC(=O)c1ccc(NC(=O)c2ncn(-c3ccccc3)n2)cc1`, -18.3%.
In the case of `Cc1ccc2[nH]c3c(c2c1)CN(C(=O)CN1CCN(c2ccccc2)CC1)CC3`, the activity change, negative = inhibition is -26.5%.
With `CNC(=O)CN1C(=O)c2cccnc2Sc2ccccc21`, the activity change, negative = inhibition was 2.47%.
Consider `COc1cccc(C(=O)Nc2ccc3oc(-c4ccc5ccccc5c4)nc3c2)c1`, for which the activity change, negative = inhibition is 7.96%.
